# Assay results: the supplement of paper PMC12282887
# ± gives the standard deviation of the averaged measurements.
# Experiments:
# Assay in all cases: promoter activity interaction Z-score (Lux/OD deviation from empty-vector control); higher = stronger promoter induction by the compound
# [1] = tested on: E. coli BW25113 acrABp lux reporter
# In short: (§1)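 Low-copy luxCDABE promoter reporters were carried by E. coli BW25113, either wild type or lacking one of three genes, grown in 40 µl LB Lennox in 384-well plates at 37°C. Each compound was run at four 1:2 dilutions in biological duplicates, with OD600 and luminescence read every 30 min for 12 h. Integration used 0–8 h for wild type and 1–9 h for deletion strains, and wells under 10% of the median growth value were removed. Luminescence normalised to growth was fitted against a control, and the Z-transformed residual is the score.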
# [2] = tested on: E. coli BW25113 marRABp lux reporter
# In short: as §1
# [3] = tested on: E. coli BW25113 micFp lux reporter
# In short: as §1
# [4] = tested on: E. coli BW25113 ompFp lux reporter
# In short: as §1
# [5] = tested on: E. coli BW25113 robp lux reporter
# In short: as §1
# [6] = tested on: E. coli BW25113 soxSp lux reporter
# In short: as §1
# [7] = tested on: E. coli BW25113 tolCp lux reporter
# In short: as §1
# [8] = 24.6 µg/ml, genetic background: wild type
# [9] = 24.6 µg/ml, genetic background: ΔmarA
# [10] = 24.6 µg/ml, genetic background: Δrob
# [11] = 24.6 µg/ml, genetic background: ΔsoxS
# [12] = 49.3 µg/ml, genetic background: wild type
# [13] = 49.3 µg/ml, genetic background: ΔmarA
# [14] = 49.3 µg/ml, genetic background: Δrob
# [15] = 49.3 µg/ml, genetic background: ΔsoxS
# [16] = 98.6 µg/ml, genetic background: wild type
# [17] = 98.6 µg/ml, genetic background: ΔmarA
# [18] = 98.6 µg/ml, genetic background: Δrob
# [19] = 98.6 µg/ml, genetic background: ΔsoxS
# [20] = 197.1 µg/ml, genetic background: wild type
smiles,measurement,setting,value
CC[n+]1c(-c2ccccc2)c2cc(N)ccc2c2ccc(N)cc21 [Ethidiumbromide],promoter activity interaction Z-score,[1]; [8],0.326 ± 0.22
same,promoter activity interaction Z-score,[1]; [9],0.524 ± 0.7
same,promoter activity interaction Z-score,[1]; [10],0.354 ± 0.098
same,promoter activity interaction Z-score,[1]; [11],-0.0764 ± 0.31
same,promoter activity interaction Z-score,[1]; [12],0.808 ± 0.11
same,promoter activity interaction Z-score,[1]; [13],1.18 ± 0.92
same,promoter activity interaction Z-score,[1]; [14],0.756 ± 0.029
same,promoter activity interaction Z-score,[1]; [15],0.5305 ± 0.0051
same,promoter activity interaction Z-score,[1]; [16],1.2 ± 0.53
same,promoter activity interaction Z-score,[1]; [17],0.599 ± 1.3
same,promoter activity interaction Z-score,[1]; [18],0.819 ± 0.29
same,promoter activity interaction Z-score,[1]; [19],0.475 ± 0.05
same,promoter activity interaction Z-score,[2]; [8],0.958 ± 0.21
same,promoter activity interaction Z-score,[2]; [9],0.99 ± 0.055
same,promoter activity interaction Z-score,[2]; [10],0.804 ± 0.17
same,promoter activity interaction Z-score,[2]; [11],0.684 ± 0.19
same,promoter activity interaction Z-score,[2]; [12],1.32 ± 0.076
same,promoter activity interaction Z-score,[2]; [13],1.56 ± 0.57
same,promoter activity interaction Z-score,[2]; [14],1.1 ± 0.13
same,promoter activity interaction Z-score,[2]; [15],1.368 ± 0.0038
same,promoter activity interaction Z-score,[2]; [16],1.6 ± 0.43
same,promoter activity interaction Z-score,[2]; [17],1.57 ± 0.26
same,promoter activity interaction Z-score,[2]; [18],1.07 ± 0.073
same,promoter activity interaction Z-score,[2]; [19],1.15 ± 0.091
same,promoter activity interaction Z-score,[3]; [8],0.89 ± 0.25
same,promoter activity interaction Z-score,[3]; [9],0.0467 ± 0.069
same,promoter activity interaction Z-score,[3]; [10],0.437 ± 0.23
same,promoter activity interaction Z-score,[3]; [11],0.0133 ± 0.038
same,promoter activity interaction Z-score,[3]; [12],1.09 ± 0.86
same,promoter activity interaction Z-score,[3]; [13],0.0126 ± 0.13
same,promoter activity interaction Z-score,[3]; [14],0.436 ± 0.016
same,promoter activity interaction Z-score,[3]; [15],0.338 ± 0.11
same,promoter activity interaction Z-score,[3]; [16],0.763 ± 1.3
same,promoter activity interaction Z-score,[3]; [17],-0.124 ± 0.015
same,promoter activity interaction Z-score,[3]; [18],0.377 ± 0.036
same,promoter activity interaction Z-score,[3]; [19],-0.366 ± 0.13
same,promoter activity interaction Z-score,[3]; [20],1.24
same,promoter activity interaction Z-score,[4]; [8],0.291 ± 0.39
same,promoter activity interaction Z-score,[4]; [9],0.262 ± 0.15
same,promoter activity interaction Z-score,[4]; [10],0.428 ± 0.57
same,promoter activity interaction Z-score,[4]; [11],-0.386 ± 0.08
same,promoter activity interaction Z-score,[4]; [12],0.79 ± 0.52
same,promoter activity interaction Z-score,[4]; [13],0.776 ± 0.33
same,promoter activity interaction Z-score,[4]; [14],0.612 ± 0.19
same,promoter activity interaction Z-score,[4]; [15],0.772 ± 0.8
same,promoter activity interaction Z-score,[4]; [16],0.327 ± 1.1
same,promoter activity interaction Z-score,[4]; [17],0.808 ± 0.52
same,promoter activity interaction Z-score,[4]; [18],-0.58 ± 0.54
same,promoter activity interaction Z-score,[4]; [19],-0.257 ± 0.67
same,promoter activity interaction Z-score,[5]; [8],0.277 ± 0.67
same,promoter activity interaction Z-score,[5]; [9],0.595 ± 0.36
same,promoter activity interaction Z-score,[5]; [10],0.758 ± 0.77
same,promoter activity interaction Z-score,[5]; [11],1.25 ± 1.1
same,promoter activity interaction Z-score,[5]; [12],-0.152 ± 0.42
same,promoter activity interaction Z-score,[5]; [13],1.37 ± 0.033
same,promoter activity interaction Z-score,[5]; [14],-0.413 ± 0.32
same,promoter activity interaction Z-score,[5]; [15],0.804 ± 0.45
same,promoter activity interaction Z-score,[5]; [16],-0.356 ± 0.7
same,promoter activity interaction Z-score,[5]; [17],-0.204 ± 0.19
same,promoter activity interaction Z-score,[5]; [18],-1.46 ± 0.089
same,promoter activity interaction Z-score,[5]; [19],-0.959 ± 1.1
same,promoter activity interaction Z-score,[6]; [8],0.555 ± 0.028
same,promoter activity interaction Z-score,[6]; [9],0.911 ± 0.17
same,promoter activity interaction Z-score,[6]; [10],0.717 ± 0.25
same,promoter activity interaction Z-score,[6]; [11],1.38 ± 0.36
same,promoter activity interaction Z-score,[6]; [12],1.31 ± 0.084
same,promoter activity interaction Z-score,[6]; [13],1.5169 ± 0.00016
same,promoter activity interaction Z-score,[6]; [14],1.38 ± 0.24
same,promoter activity interaction Z-score,[6]; [15],2.47 ± 0.14
same,promoter activity interaction Z-score,[6]; [16],1.8 ± 0.019
same,promoter activity interaction Z-score,[6]; [17],2.07 ± 0.081
same,promoter activity interaction Z-score,[6]; [18],2.14 ± 0.22
same,promoter activity interaction Z-score,[6]; [19],3.77 ± 0.59
same,promoter activity interaction Z-score,[6]; [20],0.127 ± 0.036
same,promoter activity interaction Z-score,[7]; [8],-0.0407 ± 0.73
same,promoter activity interaction Z-score,[7]; [9],0.142 ± 0.75
same,promoter activity interaction Z-score,[7]; [10],-0.711 ± 0.15
same,promoter activity interaction Z-score,[7]; [11],0.75 ± 0.61
same,promoter activity interaction Z-score,[7]; [12],0.059 ± 0.45
same,promoter activity interaction Z-score,[7]; [13],0.836 ± 0.52
same,promoter activity interaction Z-score,[7]; [14],-0.973 ± 1
same,promoter activity interaction Z-score,[7]; [15],0.167 ± 0.58
same,promoter activity interaction Z-score,[7]; [16],0.025 ± 1.1
same,promoter activity interaction Z-score,[7]; [17],-0.192 ± 0.57
same,promoter activity interaction Z-score,[7]; [18],-0.394 ± 0.42
same,promoter activity interaction Z-score,[7]; [19],0.815 ± 0.81
same,promoter activity interaction Z-score,[7]; [20],-0.153 ± 0.69
same,promoter activity interaction Z-score,"[7]; 197.1 µg/ml, genetic background: ΔsoxS",-1.48 ± 0.4
